Hit rate of the full screen: of about 44,000 sequences, about 4,100 (9.3%) were called active. This is one part of a sample in which actives are shown more often than they occur. Cut-off read from the data, not from the text of the source: active = GI50 up to about 1.1 µM and inactive = higher. Entries with a potency or affinity are not part of this list.
The substances below were run on MDA-MB-435.

Q: Which GI50 does the source give for “[Bis(aminomethyl)tetramethylenesilane]dichloropaltinum(II), CHEMBL2146205” here?
A: Its GI50 is 3.51 µM.

Q: How did the GI50 turn out when “[Bis(aminomethyl)tetramethylenesilane]tetrachloropaltinum(IV), CHEMBL2146189” was run?
A: The GI50 was 9.02 µM.

Q: Which GI50 does the source give for CISPLATIN, CHEMBL11359 here?
A: Its GI50 is 5.96 µM.

Q: How did the GI50 turn out when “[Bis(aminomethyl)pentamethylenesilane]dichloropaltinum(II), CHEMBL2146202” was run?
A: The GI50 was 1.31 µM.

Q: Which GI50 does the source give for “[Bis(aminomethyl)pentamethylenesilane]tetrachloropaltinum(IV), CHEMBL2146204” here?
A: The GI50 was 0.438 µM.

Q: For “[Bis(aminomethyl)dimethylsilane]tetrachloroplatinum(IV), CHEMBL2146190”, which GI50 is on record?
A: The GI50 was 13.9 µM.

From ChEMBL document CHEMBL1201862, “PubChem BioAssay data set” (2004)
